# Assay results as given in PubChem BioAssay (NCI).
# This is part of a sample that, as a whole, favours compounds with a hit. Of some 83,000 tested, about 20% had one in any assay.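 Single-concentration screen, 48 h exposure, 96-well plates. Endpoint: percent growth. Below 10 = active.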 The source made the active and inactive calls.
# System: COLO 205 colon
# Assay: NCI-60 one-dose screen, 48 h (100 = growth as untreated, 0 = no growth, -100 = all killed)
# Conditions: 10 µM
# Procedure: Cells are grown in 96 well plates and exposed to the test compound for 48 hours. Compounds are tested at a single concentration, which is 10^-5 M for most compounds. The reported endpoint is percent growth (GI% or GIPRCNT), where numbers from 0 - 100% represent growth inhibition, and numbers from -100% - 0 represent cell death. For example, a value of 40 represents 60% growth inhibition. A value of 0 means no net growth occurred over the course of the experiment. A value of -40 indicates 40% of cells at the beginning of the experiment died by the end of the experiment. A value of -100 means all cells are dead at the end of the experiment.
# NCI-60 Human Tumor Cell Lines Screen was performed using the standard one-dose NCI protocol, which is described in more detail at https://dtp.cancer.gov/discovery_development/nci-60/default.htm.
# Compounds with GIPRCNT values below 10 were considered active. Activity score was based on GIPRCNT using the following formula: […]
# Score is 0 for GIPRCNT values of 100 or above, 50 for GIPRCNT values of 0, and 100 for GIPRCNT values of -100.
row,SMILES,growth
1,Nc1nc(N=Nc2ccc(O)cc2)cc(=O)[nH]1,106% (inactive)
2,COc1cc(-c2nc(-c3nnc(-c4ccc(F)c(Cl)c4)o3)c3ccccn23)cc(OC)c1OC,43.7% (inactive)
3,COc1ccc(Oc2nc(NC3CCCC3)nc(Sc3ccc(OC)cc3)n2)cc1,82.2% (inactive)
4,CN(C)CCN=c1nc2c(c(N)n1-c1ccccc1)c(=S)n(-c1ccccc1)c(=S)n2-c1ccccc1,6.65% (active)
5,COC(=O)C1=NNC(=S)N(c2cc(C)[nH]n2)C(=O)C1,116% (inactive)
6,CN(C)CCOc1nc2ccccc2c2c1-c1ccc(Cl)cc1C2=O,-76.1% (active)
7,O=C(CCCCC(=O)Nc1ccc2c(c1)/C(=C/c1ccc[nH]1)C(=O)N2)NO,89% (inactive)
8,COc1ccc(/C=C/C(=O)Nc2ccc(-c3nc4ccc(F)cc4s3)cc2)cc1,110% (inactive)
9,CCN(CC)CCCOCCCNc1cc(OC)cc2cccnc12,31.2% (inactive)
10,CC(=O)c1cc(Br)ccc1O,121% (inactive)
11,O=C(Nc1cccc(-n2cc(-c3ccncc3)c(-c3ccc(O)c(Cl)c3)n2)c1)c1ccc(N2CCOCC2)c(C(F)(F)F)c1,51.2% (inactive)
12,O=C1c2ccc3c4c(ccc(c24)C(=O)N1CCNCc1ccccc1)C(=O)N(CCNCc1ccccc1)C3=O,24.1% (inactive)
13,O=C1OCC2=C1C(c1cccc(Cl)c1)c1cc3c(cc1N2CCO)OCO3 (stereo not given),-6.41% (active)
14,COc1ccc(-c2nnc(-c3c(-c4ccccc4)nc4ncccn34)o2)cc1OC,100% (inactive)
15,COc1ccc(Nc2ncnc3c2c(SC)nn3-c2ccccc2)cc1,111% (inactive)
16,CCN(CC)CCN1CC(=O)Nc2cc(Cl)ccc21,102% (inactive)
17,C#Cc1ccc(-n2c(/C=C/c3ccc(O)c(OC)c3)nc3ncccc3c2=O)cc1,109% (inactive)
18,CCn1cc(C(=O)O)c(=O)c2cnc(N3CCCC3)nc21,111% (inactive)
19,COc1cc(-c2cc(C(=O)N3CCN(C(=O)c4ccccc4NCc4cccs4)CC3)nc3cc(-c4ccccc4)nn23)cc(OC)c1OC,56.1% (inactive)
20,FC(F)(F)c1ccc(-c2cnc(-n3cc(COCCN4CCCCC4)nn3)nc2NC2CCCCCC2)cc1,-93.4% (active)

row,SMILES,growth
1,CCc1ccc2c(c1)N(CCO)C1=C(C(=O)OC1)C2c1ccccc1 (stereo not given),109% (inactive)
2,CCOC(=O)N/N=C\C(C)=N\NC(=O)OCC,114% (inactive)
3,O=C1/C(=C\c2ccc(Cl)cc2)CN(C(=S)Nc2ccccc2)C/C1=C\c1ccc(Cl)cc1,-86.1% (active)
4,O=C(CSSCC(=O)c1ccc(Cl)cc1)c1ccc(Cl)cc1,104% (inactive)
5,CN(C)c1ccc(/C=C/C=N/NC(=O)c2cc(O)c(O)c(O)c2)cc1,94.1% (inactive)
6,COc1ccc2c(c1)-c1c(c3cc(OC)ccc3n(CCN(C)C)c1=O)C2=O,14.7% (inactive)
7,COc1cc(/C=C/C(=O)c2ccc(Cl)cc2)ccc1OS(=O)(=O)c1ccc(C)cc1,110% (inactive)
8,O=C1ON=[N+](c2ccc(Cc3ccc([N+]4=NOC(=O)C4CN4CCOCC4)cc3)cc2)C1CN1CCOCC1 (stereo not given),99.9% (inactive)
9,COc1cc(Cl)cc(-c2nn(-c3cccc(NC(=O)Nc4ccc(Cl)c(Cl)c4)c3)cc2-c2ccncc2)c1,-70.3% (active)
10,Nc1ncn(C2OC(CO)C(O)C2O)c(=O)n1 (stereo not given),2.62% (active)
11,O=[P@@]1(c2ccccc2)O[C@H](COCc2ccccc2)[C@@H](OCc2ccccc2)[C@H](OCc2ccccc2)[C@H]1O,118% (inactive)
12,COc1ccc(C2=Nc3c(C)nn(-c4ccccc4)c3NC(c3ccc(Oc4ccnc5cc(Cl)ccc45)c(OC)c3)C2)cc1 (stereo not given),83.6% (inactive)
13,O=C1/C(=C/c2ccc([N+](=O)[O-])s2)Oc2ccccc21,-69.2% (active)
14,COc1cc(/C(=C2/O[C@@H]([C@H]3COC(C)(C)O3)[C@H]3OC(C)(C)O[C@@H]23)c2ccc3ccccc3c2)cc(OC)c1OC,66.9% (inactive)
15,CCN(CC)CCNC(=O)c1ccc(NC(C)=O)cc1,112% (inactive)
16,CCCC1(CC(=O)O)OCCc2c1[nH]c1ccccc21 (stereo not given),229% (inactive)
17,Nc1c(C(=O)Nc2cccc3ccccc23)sc2nc3c(cc12)C(=O)CCC3,-20.7% (active)
18,O=C(O)CN1C(=O)c2cccc3cccc(c23)C1=O,105% (inactive)
19,Cc1ccc(C(=O)N2C/C(=C/c3ccccc3)C(=O)/C(=C/c3ccccc3)C2)cc1,76.7% (inactive)
20,c1ccc([I+]c2ccccc2)cc1,55% (inactive)
